Sampled rows, rich in hits. Any-hit rate of the full collection: about 1.8%.
CFTR F508del cor: F508del CFTR correction, initial screen, CFBE line, single point | CFBE cells, YFP halide quenching; stimulated with forskolin plus potentiator P3; % fluorescence drop versus neutral controls | activity (quench increase), % at 7.58 µM | actives 0.36% (n = 350,000);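 active = mean added fluorescence quench of at least 8% versus neutral control, with both replicates also reaching 8%; inconclusive = only one of the mean or replicate conditions met; inactive = mean below 8% and not both replicates reaching 8%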;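 also: cells transiently co-express mutant CFTR-F508del with the halide-sensitive YFP; corrector assay measuring rescue of mutant channel to the surface after 24 h compound exposure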
EWS-Fli block: EWS/Fli-driven NR0B1 reporter inhibitors, primary screen, A673 cells, NR0B1 luciferase, luminescence, MLPCN library | AID 651661, 2012 | actives 0.67% (n = 350,000) | inhibition, % at 12.6 µM | viability-normalised;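 active = mean inhibition of at least 50% after viability correction, with every replicate also passing that limit; inconclusive = mean reaches 50% but only one of two replicates passes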;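 also: firefly luciferase signal divided by Alamar Blue viability fluorescence both relative to DMSO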
LGR2 antag: inhibitors of bursicon-induced LGR2 CRE-luciferase signal, primary screen, cell-based, HEK293, CRE-luciferase reporter, bursicon stimulation; bursicon-stimulated, 4 h; inhibition, % at 9.99 µM; actives 0.35% (n = 380,000);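 active = drop in luminescence signal, shown as inhibition above about 50% in the replicate tests, limit read from the data, passing the limit was not always enough; inconclusive = probably only some replicates passing the limit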;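 also: agonist challenge used bursicon conditioned medium at about half maximal strength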
PAX8 inh HTS: inhibitors of PAX8-driven TPO luciferase reporter, primary screen, RMG-I cells, single concentration; SteadyGlo, 24 h; inhibition, % at 12.6 µM; actives 1.2% (n = 360,000);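 active = mean replicate inhibition at least 60% with every replicate also reaching 60%; inconclusive = only one of the two criteria is met; inactive = mean below 60% and not all replicates reaching 60%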;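 also: luciferase light reporting Pax8 driven TPO promoter activity; plate controls were median of neutral control wells for no effect and mitoxantrone controls for full effect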
The depositor's hits bear a star.

Results for CC1CCC/C=C/C2CC(O)CC2C(O)/C=C/C(=O)O1 (stereo not given) ?
PAX8 inh HTS: 127.1*

What do the screens show for `COC(=O)[C@H]1[C@H](CO)[C@H]2Cn3c(ccc(C4=CCCCC4)c3=O)[C@@H]1N2CC1CCCCC1`?
CFTR F508del cor: -0.3; EWS-Fli block: 26.0; LGR2 antag: -3.0

How did Cc1cc(OCC(=O)NCc2ccncc2)c2c3c(c(=O)oc2c1)CCCC3 do in these assays?
CFTR F508del cor: -1.0; LGR2 antag: 0.4; PAX8 inh HTS: 4.4

What do the screens show for `CCOP(=O)(/C=C(\Cl)c1ccccc1)C(O)c1ccc(F)cc1` (stereo not given)?
CFTR F508del cor: -0.6; EWS-Fli block: 15.3; LGR2 antag: -3.1; PAX8 inh HTS: 1.8

Results for Cc1ccc(N2C(=O)NC(=O)/C(=C\c3ccoc3)C2=O)cc1 ?
CFTR F508del cor: -0.1; EWS-Fli block: -2.7; LGR2 antag: 18.3; PAX8 inh HTS: -3.5

Results for CN(C)c1ccc(/C=C/C=C2/C(=O)NC(=O)N(c3ccccc3)C2=O)cc1 ?
CFTR F508del cor: inconclusive; EWS-Fli block: 57.2*; PAX8 inh HTS: 32.4

Results for C=C1C(=O)[C@@]23C[C@H]4[C@@H]5[C@@]6(C)CCC[C@@]57[C@@H]2[C@@H](O)[C@@H]1C[C@H]3[C@H]7N4C6 ?
CFTR F508del cor: -17.8; EWS-Fli block: 42.0; LGR2 antag: 59.0*

What do the screens show for `Cc1cccc(N2C(=O)NC(=O)/C(=C\C=C\c3ccco3)C2=O)c1`?
CFTR F508del cor: -7.5; EWS-Fli block: 67.4*; LGR2 antag: 14.9; PAX8 inh HTS: 7.8

How did CC1OC(NCCc2ccccc2)C(O)C(O)C1O (stereo not given) do in these assays?
PAX8 inh HTS: 2.0

What do the screens show for `CNc1cc(Cl)c2nonc2c1[N+](=O)[O-]`?
CFTR F508del cor: -6.9; EWS-Fli block: 31.2; LGR2 antag: 104.2*; PAX8 inh HTS: inconclusive

What do the screens show for `Cc1ccc(N2C(=O)NC(=O)/C(=C\C=C\c3ccco3)C2=O)cc1`?
CFTR F508del cor: -0.7; EWS-Fli block: 55.9*; LGR2 antag: 4.3; PAX8 inh HTS: 9.8

Results for C=C1C(=O)O[C@@H]2C[C@@H](C)[C@@H]3C=CC(=O)[C@@]3(C)[C@@H](OC(=O)CC(=O)O[C@H]3[C@@H]4C(=C)C(=O)O[C@@H]4C[C@@H](C)[C@@H]4C=CC(=O)[C@]43C)[C@H]12 ?
CFTR F508del cor: -4.8; EWS-Fli block: 55.5*; PAX8 inh HTS: 109.3*

How did Cc1cc(N2CCOCC2)ccc1/C=C1\C(=O)NC(=O)N(c2ccccc2)C1=O do in these assays?
CFTR F508del cor: 3.0; EWS-Fli block: -3.3; LGR2 antag: 6.0; PAX8 inh HTS: -18.0

What do the screens show for `C#CCOc1cc(C2C3=C(COC3=O)Nc3cc4c(cc32)OCO4)ccc1OC` (stereo not given)?
CFTR F508del cor: 7.1; EWS-Fli block: 62.6*; LGR2 antag: -31.1; PAX8 inh HTS: inconclusive

What do the screens show for `CCOC(=O)C(O)(c1ccc(N(C)C(=O)COc2ccccc2)cc1)C(F)(F)F` (stereo not given)?
PAX8 inh HTS: 5.8

Results for CC1CCC(C(C)C)C(OC(=O)Cn2c(COc3ccccc3)[n+](C)c3ccccc32)C1 (stereo not given) ?
CFTR F508del cor: 1.3; EWS-Fli block: 19.6; LGR2 antag: 43.1; PAX8 inh HTS: 90.8*

What do the screens show for `CC1([N+](=O)[O-])COP(=O)(Nc2ccc(Cl)cc2)OC1` (stereo not given)?
CFTR F508del cor: 2.2; EWS-Fli block: -4.5; LGR2 antag: -13.0; PAX8 inh HTS: -22.3

What do the screens show for `CCC1CN1P(=O)(c1ccccc1)N1CC1CC` (stereo not given)?
CFTR F508del cor: 4.1; EWS-Fli block: -0.1; LGR2 antag: 19.6; PAX8 inh HTS: -36.4

What do the screens show for `CCCCCn1c(=O)c(C(=O)Nc2ccccc2S(N)(=O)=O)c(O)c2ccccc21`?
CFTR F508del cor: -2.8; EWS-Fli block: 16.4; LGR2 antag: 26.4; PAX8 inh HTS: 83.1*

Results for CCOC(=O)[C@@H]1[C@@H]2NC(=S)N(C)[C@@]1(C)Oc1ccccc12 ?
CFTR F508del cor: 1.2; EWS-Fli block: -7.1; PAX8 inh HTS: 7.1

Results for C=C1C(=O)O[C@H]2[C@H]1[C@H](OC(=O)CC(=O)O[C@@H]1C[C@@H](C)[C@@H]3C=CC(=O)[C@@]3(C)[C@H]3OC(=O)C(=C)[C@H]13)C[C@@H](C)[C@H]1C=CC(=O)[C@]12C ?
CFTR F508del cor: -5.2; EWS-Fli block: 4.3; LGR2 antag: -7.3; PAX8 inh HTS: 68.4*

Results for COC1/C=C/C=C(\C)Cc2cc(O)c(Cl)c(c2)N(C)C(=O)CC(OC(=O)C(C)C)C2(C)OC2C(C)C2CC1(O)NC(=O)O2 (stereo not given) ?
CFTR F508del cor: -2.4; EWS-Fli block: 40.6; LGR2 antag: -9.9; PAX8 inh HTS: 75.5*

How did CN1C(=O)/C(=C/C=C/c2ccco2)C(=O)NC1=S do in these assays?
CFTR F508del cor: -0.1; EWS-Fli block: 1.6; LGR2 antag: 1.4; PAX8 inh HTS: 7.5

Results for C[C@H]1CN([C@@H](C)CO)C(=O)c2c(c3ccccc3n2C)-c2ccccc2CO[C@H]1CN(C)C(=O)Oc1ccccc1 ?
CFTR F508del cor: -2.4; EWS-Fli block: 6.7; LGR2 antag: -5.2; PAX8 inh HTS: 5.0

What do the screens show for `CN(C)C(=O)O/N=C(\N)COc1ccc(C(C)(C)C)cc1`?
CFTR F508del cor: 0.1; EWS-Fli block: 56.8*; LGR2 antag: -9.7; PAX8 inh HTS: -3.9

What do the screens show for `C[C@H]1CCC[C@@H](O)CCC/C=C/c2cc(O)cc(O)c2C(=O)O1`?
LGR2 antag: 37.7

How did Cc1cc([N+](=O)[O-])c(Cl)cc1NC(=O)C(C)C do in these assays?
LGR2 antag: 0.0; PAX8 inh HTS: 6.4

Results for CCOc1ccc(-c2cc(C)[n+](CCN3CCOCC3)c(-c3ccc(OCC)cc3)c2)cc1 ?
CFTR F508del cor: 0.3; EWS-Fli block: 6.9; LGR2 antag: 7.7; PAX8 inh HTS: 97.5*

How did Cc1ccc(N2C(=O)NC(=O)/C(=C\C=C\c3ccco3)C2=O)cc1C do in these assays?
CFTR F508del cor: -4.8; EWS-Fli block: 71.7*; LGR2 antag: 6.7; PAX8 inh HTS: 31.2

What do the screens show for `Cc1c(CCC(=O)N2C[C@H]3C[C@@H](C2)c2cccc(=O)n2C3)c(=O)oc2c(C)c(O)ccc12`?
CFTR F508del cor: -0.1; EWS-Fli block: -4.5; LGR2 antag: 4.5

How did CC(C)(O)/C=C/C(=O)C(C)(O)C1C(O)CC2(C)C3CC=C4C(C=C(O)C(=O)C4(C)C)C3(C)C(=O)CC12C (stereo not given) do in these assays?
CFTR F508del cor: -13.1; EWS-Fli block: 30.0; LGR2 antag: 87.9*; PAX8 inh HTS: 91.4*

What do the screens show for `COCCO[C@H]1CC[C@@]2(C)C(=CCC3C2CC[C@@]2(C)C3CC[C@]2(C)O)C1` (stereo not given in full)?
CFTR F508del cor: 8.7*; EWS-Fli block: 3.3; LGR2 antag: 16.2; PAX8 inh HTS: -11.5
